Several values for one entry are separate records, joined by “and”; a condition that tells them apart may be missing. Equal entries are not always repeated. Inconclusive results are not listed. Activity calls are given as the source filed them. Unless noted, the call rests on the fitted dose curve; in most records, active means well fitted curve in the direction sought with a large enough effect; inconclusive means small, poorly fitted or top-dose-only effect, or another doubt; inactive means no such curve, though single readings can be large; an effect the other way counts as inactive or inconclusive.

Experimental findings from PubChem BioAssay (NCATS) are described below.

Experiment [1] concerns the target Cytochrome P450 3A4 (Homo sapiens) (UniProt P08684). The experiment can be described thus: qHTS Assay for Activators of Cytochrome P450 3A4 (AID 885). Further: nearly all actives have a fitted effect of over 65% in size. Summed up: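 Steps: enzyme/substrate mix dispensed; compound added, 10 min RT; NADPH regeneration solution added, 60 min RT; luciferin detection buffer stops reaction; 20 min later luminescence measured.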
In general terms: qHTS replaces the single test concentration by a dilution series.

For experiment [2], the target named is Androgen receptor (Homo sapiens) (UniProt P10275). Description: qHTS assay for small molecule agonists of androgen receptor signaling (AID 588515; active means well fitted curve in the direction sought with a large enough effect in the signal ratio, with a control signal flat; the % refers to the signal ratio; further: on the % scale 0 is the no-effect control and ±100 the full control effect). To be noted: AR-UAS-bla HEK293, beta-lactamase ratio, agonist 16 h; stronger effect = higher value. In a few lines: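 EC50 and efficacy came from Hill fits of titrations (up to 92 uM) normalized to 30 nM R1881 as 100% and DMSO as 0%. Compound exposure was 16 h at 37 C on AR-UAS-bla HEK293 cells, with a 405/460/530 nm CCF4 fluorescence read.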
Chain of Androgen receptor (Homo sapiens) (P10275 whole entry, looked up): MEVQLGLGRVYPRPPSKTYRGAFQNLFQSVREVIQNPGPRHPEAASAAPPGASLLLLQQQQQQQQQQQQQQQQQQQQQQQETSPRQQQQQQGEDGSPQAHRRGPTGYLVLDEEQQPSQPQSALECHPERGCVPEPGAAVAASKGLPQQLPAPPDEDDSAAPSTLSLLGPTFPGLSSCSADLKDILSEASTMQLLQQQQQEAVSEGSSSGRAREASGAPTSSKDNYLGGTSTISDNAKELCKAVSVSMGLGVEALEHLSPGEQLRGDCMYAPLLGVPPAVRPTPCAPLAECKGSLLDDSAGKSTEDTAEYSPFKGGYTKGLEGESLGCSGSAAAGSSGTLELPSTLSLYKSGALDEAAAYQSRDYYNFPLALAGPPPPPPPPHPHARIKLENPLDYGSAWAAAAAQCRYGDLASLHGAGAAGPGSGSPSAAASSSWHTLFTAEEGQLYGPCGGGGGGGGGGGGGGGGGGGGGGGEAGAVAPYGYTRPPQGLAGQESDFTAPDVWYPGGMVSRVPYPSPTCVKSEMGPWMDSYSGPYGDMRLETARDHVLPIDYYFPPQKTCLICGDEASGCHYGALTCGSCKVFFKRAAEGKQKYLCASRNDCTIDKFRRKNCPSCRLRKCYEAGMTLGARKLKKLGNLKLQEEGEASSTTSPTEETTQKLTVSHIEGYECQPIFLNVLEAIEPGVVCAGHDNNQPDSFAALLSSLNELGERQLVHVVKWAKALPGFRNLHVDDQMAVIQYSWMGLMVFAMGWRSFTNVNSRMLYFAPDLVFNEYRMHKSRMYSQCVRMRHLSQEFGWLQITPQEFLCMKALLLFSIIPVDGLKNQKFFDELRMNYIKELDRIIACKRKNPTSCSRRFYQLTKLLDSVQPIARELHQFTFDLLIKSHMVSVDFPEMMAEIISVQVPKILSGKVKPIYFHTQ

Experiment [3] in a line: qHTS assay to identify small molecules that stimulate interleukin-8 (IL-8) secretion (AID 651758; active means well fitted activation curve with a large enough effect in the signal ratio; the % refers to the signal ratio; further: potency means the concentration at half of the fitted maximal effect; on activation: 0% is about no effect). In a few lines: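 THP-1 cells (2000/well) exposed to compound 16 h at 37 C; secreted IL-8 then detected by HTRF with cryptate- and XL665-labelled anti-IL-8 antibody pair after 1-3 h at room temperature.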
Experiment [4] is described as follows: qHTS assay for small molecule antagonists of peroxisome proliferator-activated receptor delta signaling (AID 588535; active means well fitted inhibition curve with a large enough effect in the signal ratio, with a control signal flat, not every such curve was filed as active; the % refers to the signal ratio;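 on max response: cells co-treated with a PPAR-delta agonist as stimulator during compound exposure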). The settings on record: HEK293T PPARd-UAS-bla, beta-lactamase FRET ratio, 18 h; 460 nm channel. In a few lines:
(§1)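 Cells were seeded at 4000 per well in assay medium containing 2% charcoal/dextran FBS and held 5 hrs at 37 C. Compounds were then added for 18 hrs. CCF4 substrate was applied for 2 hrs at room temperature before fluorescence reading.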

The target of experiment [5] is Peroxisome proliferator-activated receptor delta (Homo sapiens) (UniProt Q03181). The experiment is described as above. In a few lines: as §1
Chain of Peroxisome proliferator-activated receptor delta (Homo sapiens) (Q03181 whole entry, looked up): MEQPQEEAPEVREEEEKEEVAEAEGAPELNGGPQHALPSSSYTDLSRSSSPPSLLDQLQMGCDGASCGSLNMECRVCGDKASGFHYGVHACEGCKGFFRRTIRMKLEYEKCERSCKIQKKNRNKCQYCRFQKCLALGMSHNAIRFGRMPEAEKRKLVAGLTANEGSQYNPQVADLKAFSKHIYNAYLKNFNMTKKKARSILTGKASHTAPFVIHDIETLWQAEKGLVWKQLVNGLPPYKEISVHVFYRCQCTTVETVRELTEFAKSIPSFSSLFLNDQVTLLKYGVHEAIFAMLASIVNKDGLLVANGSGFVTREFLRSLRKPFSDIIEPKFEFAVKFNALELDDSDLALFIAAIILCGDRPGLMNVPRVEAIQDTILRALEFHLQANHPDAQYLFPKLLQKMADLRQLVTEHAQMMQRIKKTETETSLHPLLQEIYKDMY
Experiment [6] concerns the target Peroxisome proliferator-activated receptor gamma (Homo sapiens) (UniProt P37231). The experiment can be described thus: qHTS assay for small molecule agonists of peroxisome proliferator-activated receptor gamma signaling (AID 588536; active means well fitted curve in the direction sought with a large enough effect in the signal ratio, with a control signal flat, not every such curve was filed as active; the % refers to the signal ratio;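 further: 0% = DMSO basal wells and 100% = rosiglitazone at 2 µM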). Summed up:
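Test agents, titrated, stimulated HEK293 UAS-bla cells overnight (16 h, 37 C). Substrate CCF4 was then added for two hours at room temperature before fluorescence reading.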

Experiment [7] can be described thus: qHTS assay for small molecule agonists of retinoid X receptor alpha signaling (AID 588544). The settings on record: HEK293T RXRa-UAS-bla, beta-lactamase reporter, 18 h; 530 nm emission.
The target of experiment [8] is Bile acid receptor (Homo sapiens) (UniProt Q96RI1). Description: qHTS assay for small molecule antagonists of farnesoid X receptor signaling (AID 588526; calls by dose curve; further: potency means the concentration at half of the fitted maximal effect). Summed up:
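Antagonist mode: titrated compounds tested against chenodeoxycholic acid stimulation (normalized to 50 uM CDCA and DMSO) in GeneBLAzer HEK293T cells for 16 h. Beta-lactamase read by CCF4 fluorescence; IC50 from Hill fits.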

For experiment [9], the target named is Peroxisome proliferator-activated receptor gamma (Homo sapiens) (UniProt P37231). Description: qHTS assay for small molecule antagonists of peroxisome proliferator-activated receptor gamma signaling (AID 588537; active means well fitted inhibition curve with a large enough effect in the signal ratio, with a control signal flat, not every such curve was filed as active; the % refers to the signal ratio; further: potency means the concentration at half of the fitted maximal effect). In a few lines:
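Step one: plate 3000 HEK293 UAS-bla cells per well in medium with 1% stripped serum and hold 6-6.5 h at 37 C. Step two: add compound and 50 nM agonist for 16 h. Step three: CCF4 loading, fluorescence read.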

Experiment [10] concerns the target Guanine nucleotide-binding protein G(i) subunit alpha-1 (Homo sapiens) (UniProt P63096). The experiment can be described thus: qHTS Assay for Inhibitors of RGS12 GoLoco Motif Activity (Green Fluorophore) (AID 879).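 Further: 0% = labeled peptide with Gαi1 and full inhibition = labeled peptide alone without protein; negative values mean loss of peptide binding seen as reduced polarization.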 Summed up:
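Fluorescence polarization assay: 50 nM Gαi1 with 10 nM FITC-labeled RGS12 GoLoco peptide in 10 mM Tris pH 7.5, 150 mM NaCl, 0.1 mM GDP, 0.05% NP40, 10 min at room temperature with compound.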

The target of experiment [11] is Pyruvate kinase (Leishmania mexicana) (UniProt Q27686). The experiment can be described thus: qHTS Validation Assay for Inhibitors of Leishmania Mexicana Pyruvate Kinase (AID 945).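 Further: 0% = DMSO only neutral control wells.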 Summed up:
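Pyruvate kinase activity of E451W LmPYK (0.2 nM) was followed as ATP output after 1 h at room temperature with 0.5 mM PEP and 0.1 mM ADP, detected by PKLight luminescence.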

In experiment [12] the target is Alpha-galactosidase A (Homo sapiens) (UniProt P06280). Description: Counterscreen for Glucocerebrosidase Inhibitors: qHTS Assay for Human alpha-Galactosidase at pH 4.5 (AID 992). Further: 0% is about no effect. In a few lines: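 Concentration-response curves (0.7 nM to 77 uM final) were modeled with the Hill equation to give AC50. Reactions: 2 nM enzyme, 80 uM fluorogenic alpha-galactoside, pH 4.5 citric acid buffer, 20 min, room temperature.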
Chain of Alpha-galactosidase A (Homo sapiens) (P06280 whole entry, looked up): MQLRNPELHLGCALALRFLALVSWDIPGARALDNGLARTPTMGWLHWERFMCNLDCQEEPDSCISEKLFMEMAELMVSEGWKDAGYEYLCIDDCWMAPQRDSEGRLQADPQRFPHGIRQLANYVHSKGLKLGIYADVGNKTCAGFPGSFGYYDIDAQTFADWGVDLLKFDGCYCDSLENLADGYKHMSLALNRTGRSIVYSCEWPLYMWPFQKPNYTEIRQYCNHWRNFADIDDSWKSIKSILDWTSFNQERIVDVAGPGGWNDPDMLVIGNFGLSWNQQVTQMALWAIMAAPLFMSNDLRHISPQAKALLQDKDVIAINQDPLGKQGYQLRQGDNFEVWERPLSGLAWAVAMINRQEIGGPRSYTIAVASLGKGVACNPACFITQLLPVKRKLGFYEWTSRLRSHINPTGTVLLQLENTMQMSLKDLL
Background: A counterscreen serves to expose hits that act by an unwanted route or on another target.

Experiment [13] has as its target alpha-glucosidase (Oryza sativa, rice) (UniProt Q653V4). The experiment can be described thus: Counterscreen for Glucocerebrosidase Inhibitors: qHTS Assay for Rice alpha-Glucosidase at pH 5.0 (AID 997).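 Further: 0% = full activity with enzyme and -100% = basal without enzyme.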 Summed up:
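Rice alpha-glucosidase (4 nM final) with 400 uM 4-methylumbelliferyl-alpha-D-glucopyranoside in citrate buffer pH 5.0, 20 min at room temperature, stopped at pH 10; fluorescence 365/440 nm, compounds 0.7 nM–77 uM, AC50 from Hill fits.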

Experiment [14] addresses Androgen receptor (Homo sapiens) (UniProt P10275). Description: qHTS assay for small molecule antagonists of androgen receptor signaling (AID 588516; active means well fitted curve in the direction sought with a large enough effect in the signal ratio, with a control signal flat, not every such curve was filed as active; the % refers to the signal ratio; further: on the % scale 0 is the no-effect control and ±100 the full control effect). Summed up:
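Antagonist mode: inhibition of R1881-stimulated (10 nM final) bla reporter in GeneBLAzer AR HEK 293 cells, 16 h at 37C, compounds titrated. IC50 and efficacy from Hill-equation fits of 405/460–530 nm FRET ratios.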

Chain of Bile acid receptor (Homo sapiens) (Q96RI1 whole entry, looked up): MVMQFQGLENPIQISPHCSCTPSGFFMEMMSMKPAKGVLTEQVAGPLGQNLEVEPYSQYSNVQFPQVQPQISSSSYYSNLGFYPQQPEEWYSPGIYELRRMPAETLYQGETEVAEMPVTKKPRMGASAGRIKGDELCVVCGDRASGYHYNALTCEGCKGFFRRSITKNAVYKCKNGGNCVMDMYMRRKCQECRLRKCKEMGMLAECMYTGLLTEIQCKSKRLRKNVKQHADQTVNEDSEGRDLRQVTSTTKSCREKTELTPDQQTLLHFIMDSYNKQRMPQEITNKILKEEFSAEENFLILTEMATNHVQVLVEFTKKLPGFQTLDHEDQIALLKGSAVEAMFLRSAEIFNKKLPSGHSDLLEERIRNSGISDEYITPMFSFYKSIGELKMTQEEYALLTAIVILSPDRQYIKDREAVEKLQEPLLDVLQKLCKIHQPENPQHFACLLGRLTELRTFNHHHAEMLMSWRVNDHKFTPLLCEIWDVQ
Chain of Peroxisome proliferator-activated receptor gamma (Homo sapiens) (P37231 whole entry, looked up): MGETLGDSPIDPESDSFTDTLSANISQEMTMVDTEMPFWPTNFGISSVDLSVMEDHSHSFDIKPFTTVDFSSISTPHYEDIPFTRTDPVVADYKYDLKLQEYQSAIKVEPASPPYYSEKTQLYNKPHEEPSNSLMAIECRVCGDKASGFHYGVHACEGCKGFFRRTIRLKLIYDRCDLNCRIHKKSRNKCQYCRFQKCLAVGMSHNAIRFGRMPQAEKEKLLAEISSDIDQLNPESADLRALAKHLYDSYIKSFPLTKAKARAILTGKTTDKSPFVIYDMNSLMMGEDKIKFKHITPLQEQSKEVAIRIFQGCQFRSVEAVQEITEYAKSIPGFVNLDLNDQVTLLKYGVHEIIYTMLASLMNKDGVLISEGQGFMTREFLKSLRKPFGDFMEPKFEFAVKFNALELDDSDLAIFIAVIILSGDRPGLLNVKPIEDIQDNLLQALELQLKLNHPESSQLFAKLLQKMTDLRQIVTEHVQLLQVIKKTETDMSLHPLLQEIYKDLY
Chain of Cytochrome P450 3A4 (Homo sapiens) (P08684 whole entry, looked up): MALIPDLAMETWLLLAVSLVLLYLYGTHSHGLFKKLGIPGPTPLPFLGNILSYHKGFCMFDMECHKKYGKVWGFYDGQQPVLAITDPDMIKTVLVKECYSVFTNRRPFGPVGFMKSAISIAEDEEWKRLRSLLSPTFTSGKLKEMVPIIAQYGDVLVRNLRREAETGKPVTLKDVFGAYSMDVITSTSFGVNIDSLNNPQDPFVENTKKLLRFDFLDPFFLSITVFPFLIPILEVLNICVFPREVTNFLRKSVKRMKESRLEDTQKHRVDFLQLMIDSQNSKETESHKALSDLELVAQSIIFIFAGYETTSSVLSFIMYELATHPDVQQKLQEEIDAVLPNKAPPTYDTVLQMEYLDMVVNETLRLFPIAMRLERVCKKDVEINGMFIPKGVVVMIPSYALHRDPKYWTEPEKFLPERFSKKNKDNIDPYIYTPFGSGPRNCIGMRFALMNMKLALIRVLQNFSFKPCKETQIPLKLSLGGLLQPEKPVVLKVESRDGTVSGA
Chain of Guanine nucleotide-binding protein G(i) subunit alpha-1 (Homo sapiens) (P63096 whole entry, looked up): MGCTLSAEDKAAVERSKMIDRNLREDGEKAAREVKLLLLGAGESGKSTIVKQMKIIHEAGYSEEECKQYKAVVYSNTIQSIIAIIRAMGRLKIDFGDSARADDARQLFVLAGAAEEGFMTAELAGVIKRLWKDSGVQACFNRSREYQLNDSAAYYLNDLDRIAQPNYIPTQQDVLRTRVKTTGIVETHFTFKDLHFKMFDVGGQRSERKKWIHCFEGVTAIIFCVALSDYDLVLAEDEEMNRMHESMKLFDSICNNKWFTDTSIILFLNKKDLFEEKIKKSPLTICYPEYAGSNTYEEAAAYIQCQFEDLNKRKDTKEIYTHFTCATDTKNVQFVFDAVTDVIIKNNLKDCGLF
Chain of Pyruvate kinase (Leishmania mexicana) (Q27686 2-499 E452W): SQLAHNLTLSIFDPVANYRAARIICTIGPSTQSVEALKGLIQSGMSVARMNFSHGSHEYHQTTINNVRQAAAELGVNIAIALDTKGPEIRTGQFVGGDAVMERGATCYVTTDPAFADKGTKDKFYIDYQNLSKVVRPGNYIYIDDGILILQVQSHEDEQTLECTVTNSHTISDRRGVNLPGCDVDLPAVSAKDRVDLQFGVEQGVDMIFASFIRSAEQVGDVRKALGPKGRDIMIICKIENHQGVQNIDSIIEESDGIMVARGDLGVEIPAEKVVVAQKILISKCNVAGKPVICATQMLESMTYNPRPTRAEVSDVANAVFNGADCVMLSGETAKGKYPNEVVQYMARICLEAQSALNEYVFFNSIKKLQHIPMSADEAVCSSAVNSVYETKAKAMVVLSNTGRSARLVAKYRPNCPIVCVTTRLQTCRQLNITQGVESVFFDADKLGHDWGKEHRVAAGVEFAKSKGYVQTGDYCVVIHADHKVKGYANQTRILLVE

For `ClC1=C(Cl)C2(Cl)C3C(Cl)C(Cl)CC3C1(Cl)C2(Cl)Cl` (stereo unspecified), the Potency result in experiment [1] is “inactive”. In addition, in experiment [2], the activation was -9.52% (inactive). In addition, the Potency in [3] is 42.2 µM (active).

As for `C#CCO`, the max response in [4] stood at 29.5%; in experiment [7], 3.2%. Further, the Potency result in [5] and in [6] was “inactive” in each case.

On to `OC(c1ccc(Cl)cc1)(c1ccc(Cl)cc1)C(Cl)(Cl)Cl`, for which the Potency result in [8], in [6] and in experiment [3] was “inactive” each time. The max response in experiment [7] is -15%.

As to `Clc1ccc(C(c2ccc(Cl)cc2)C(Cl)Cl)cc1`, the max response in experiment [4] was -7.51%; in [7], -1.02%. Further, the Potency entry in experiment [5] was “inactive”.

As for `C(=NC1CCCCC1)=NC1CCCCC1`, the Potency result in experiment [8] was “inactive”. Further, the Potency in [3] was 53.1 µM (active).

In the case of `FC(F)(F)c1ccc(Cl)cc1`, the Potency result in experiment [8], in experiment [5], in [6] and in experiment [9] was “inactive” throughout. In addition, the max response in [4] was -2.48% and -14.3%.

Take `Nc1ccccc1C(=O)OCCc1ccccc1`: the Potency result in experiment [1] and in experiment [9] was “inactive” each time.

Regarding `O=[N+]([O-])c1cc(C(F)(F)F)cc([N+](=O)[O-])c1Cl`, the Potency result in [8], in [5], in [6] and in experiment [3] was “inactive” throughout. For the same molecule, the max response in experiment [4] was 32.3%.

For the molecule `N#CSCSC#N`, the Potency in experiment [9] was 35.5 µM (active).

As for `C[C@@H]1O[C@@H](O[C@H]2C[C@@H](O)[C@]3(CO)[C@@H]4[C@@H](O)C[C@]5(C)[C@H](C6=CC(=O)OC6)CC[C@@]5(O)[C@H]4CC[C@@]3(O)C2)[C@H](O)[C@H](O)[C@@H]1O`, the Potency result in experiment [10] and in experiment [11] was “inactive” in each case. The result in [12] and in experiment [13] was inactive.

For the molecule `O=C(CCl)c1ccccc1`, in experiment [4], the max response worked out at 18.1%. Moreover, the Potency entry in experiment [5] and in experiment [9] was “inactive” in each case.

`Oc1c(Br)c(Br)c(Br)c(Br)c1Br`: the Potency entry in experiment [14] was “inactive”. Also, the Potency in [8] is 28.2 µM (active).

In the case of `CCCCCCCCn1sccc1=O`, the Potency result in experiment [1] and in experiment [6] was “inactive” throughout.

Regarding `N#CC(Cl)Cl`, the Potency result in experiment [1] and in [14] was “inactive” each time. For the same molecule, the activation in [2] is 16.6% (inactive). Moreover, the max response in [7] was 17.1%.

Consider `O=[N+]([O-])C(Br)Br`, for which, in experiment [2], the activation is 6.33% (inactive). Also, the Potency result in experiment [14], in [5], in experiment [6] and in [9] was “inactive” in each case. Moreover, the max response in experiment [4] is -33.2%; in experiment [7] it was -3.79%.
